miR122 inh: miR-122 inhibition in Huh7 cells; Huh7 miR-122 Renilla luciferase sensor, 48 h; neutral wells = 0, positive control = 100; AID 602342; actives 0.3% (n = 340,000); activation (reporter increase), % at 12.5 µM;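 active = mean replicate activation score at least 90 and every replicate individually at or above 90; inconclusive = only one of the two criteria met; inactive = neither criterion met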;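 also: higher luciferase means less miR-122 activity so hits act as miR-122 inhibitors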
PGC1a acetyl inh: modulators of PGC1a acetylation | U2OS PGC1a acetylation, AlphaScreen anti-acetyl-lysine; with virally co-expressed GCN5 acetyltransferase | inhibition, % at 15.6 µM | actives 0.17% (n = 350,000);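 active = every replicate shows inhibition of at least 40%; inconclusive = mean inhibition at least 40% but some replicate below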;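 also: 0% = neutral control wells and 100% = positive control wells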
DENV2 CPE: protects cells from dengue virus 2 cytopathic effect; DENV2-infected cells, cytopathic effect rescue, plate reader; CPE inhibition, % at 9.99 µM; actives 1.7% (n = 350,000); AID 651640; in the data active = CPE inhibition above about 20%, passing the limit was not always enough; inconclusive = no clear call, values can overlap the other calls; tested in BHK-21 cells;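 also: 0% = median of neutral control wells and 100% = median of positive control wells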
PvdQ acylase: P. aeruginosa PvdQ acylase inhibition | inhibition, % at 10 µM | actives 0.063% (n = 340,000) | purified PvdQ acylase, fluorescence plate reader; in the data active = inhibition above about 30%, passing the limit was not always enough; inconclusive = no clear call, values can overlap the other calls;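 also: 0% = vehicle neutral wells and 100% = reference inhibitor wells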
Statin myotox sup: suppressors of simvastatin-induced myotoxicity in C2C12 myotubes | ATP luminescence, 48 h; scaled: DMSO 0, geranylgeraniol control 100 | actives 0.78% (n = 330,000) | rescue of ATP level, % at 7.49 µM;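 active = mean ATP rescue above about 67%, or every replicate alone reaching that limit, limit read from the data, passing the limit was not always enough; inconclusive = no clear call, values can overlap the other calls; inactive = mean under the limit and some replicate under it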;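 also: myotubes were challenged with 10 µM simvastatin during compound exposure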
The depositor's hits bear a star; ? = inconclusive; / = no result given; ! = not active in a repeat; [ ] = another dose, or the depositor's remark. An excerpt weighted towards active compounds, which were near 2.2% of everything screened.

SMILES | miR122 inh | PGC1a acetyl inh | DENV2 CPE | PvdQ acylase | Statin myotox sup
CCS(=O)(=O)N1CCC2(CC1)CN(C(=O)Nc1cccc(F)c1)[C@@H](CO)c1c2c2ccc(OC)cc2n1C | / | -3 | 3 | / | /
C[C@@H]1CN([C@@H](C)CO)C(=O)c2cc(NC(=O)NC3CCCCC3)ccc2O[C@@H](C)CCCCO[C@@H]1CN(C)Cc1ccc2c(c1)OCO2 | -6[16.7 µM] | -2 | 7 | / | /
C=CCC[C@@H](Cc1ccc(F)cc1)C(=O)OC[C@@H](C)NC(=O)[C@@H](CC=C)CC(=O)N[C@H](CO)Cc1ccccc1 | -7 | 2 | 8 | -2 | 15
NC(=O)NCC#Cc1ccc2c(c1)[C@]1(C(=O)N2)[C@H](c2ccccc2OCCO)N2[C@H](c3ccccc3)[C@H](c3ccccc3)OC(=O)[C@H]2[C@@H]1C(=O)N1CCN(c2ncccn2)CC1 | / | / | 11 | / | /
CN(C)C(=O)c1ccc(-c2ccc3c(c2)[C@@H]2[C@@H](CCN2C(=O)C2CCCC2)[C@@H](CO)N3C)cc1 | / | 2 | 65* | / | /
CCOC(=O)[C@]12CCCC=C1N(CCC1=CCCCC1)C(=O)[C@H](CC(=O)NCc1cccc(C(F)(F)F)c1)C2 | / | / | 14 | / | /
Cc1noc(C)c1S(=O)(=O)Nc1ccc2c(c1)CC(=O)N([C@H](C)CO)C[C@@H](C)[C@@H](CN(C)Cc1ccc(Cl)c(Cl)c1)O2 | 1[16.7 µM] | 7 | 9 | / | 97*
CO[C@H]1CN(C)C(=O)c2ccc(NC(=O)c3cnccn3)cc2OC[C@@H](C)NC[C@H]1C | / | -4 | / | / | 4
C[C@@H]1CN([C@@H](C)CO)C(=O)c2cc(NS(=O)(=O)c3ccc(F)cc3)ccc2O[C@@H]1CN(C)S(=O)(=O)c1cccs1 | 9[16.7 µM] | -4 | 28* | / | 4
COc1ccc(CN(C)C[C@@H]2Oc3c(NS(=O)(=O)c4ccc(OC)cc4)cccc3C(=O)N([C@@H](C)CO)C[C@@H]2C)cc1 | 10[16.7 µM] | 9 | -4 | / | -10
Fc1cccc(CN2C[C@@H]3N[C@H](C2)C3c2ccc(-c3cncnc3)cc2)c1 (stereo not given in full) | / | 2 | ? | / | /
NNC(=O)COc1cccc2cccnc12 | -5 | 11 | / | -3 | 122*
O=C(COC(=O)c1ccc2c(c1)OCO2)NC1CCCCC1 | -4 | -8 | 21* | -10 | -4
COc1ccc(S(=O)(=O)N(CC(=O)N2CCCCCC2)c2ccccc2OC)cc1 | 11 | -38 | 10 | -10 | 99*
CO[C@H]1CN(C)C(=O)c2ccc(NC(=O)C3CC3)cc2OC[C@@H](C)N(Cc2cccc(F)c2)C[C@H]1C | -9[16.7 µM] | -1 | / | / | 19
COc1ccc(S(=O)(=O)N(C)C[C@H]2OCCCC[C@@H](C)Oc3ccc(NS(=O)(=O)c4ccc(F)cc4)cc3C(=O)N([C@@H](C)CO)C[C@H]2C)cc1 | -8[16.7 µM] | 0 | 10 | / | 13
Cc1noc(C)c1S(=O)(=O)N(C)C[C@@H]1Oc2c(NC(=O)C3CCCCC3)cccc2C(=O)N([C@H](C)CO)C[C@@H]1C | 197*[16.7 µM] | -5 | 11 | / | -83
N#Cc1cccc(-c2ccc(C3[C@H]4CNC[C@@H]3N4C(=O)Nc3ccc(Cl)cc3)cc2)c1 (stereo not given in full) | / | -11 | 7 | / | /
O=C(O)c1ccc(CS(=O)(=O)Cc2ccccc2F)o1 | / | / | -10 | -15 | /
O=C1CNC[C@H]2[C@H](c3ccc(-c4ccccc4F)cc3)[C@@H](CO)N12 | / | 14 | 37* | / | /
CCN(C[C@H]1N[C@H](CO)[C@H]1c1ccc(-c2cccc(F)c2)cc1)C(=O)COC | -12[16.7 µM] | 1 | -4 | / | -5
C[C@@H]1CN([C@H](C)CO)C(=O)Cc2cc(NC(=O)Nc3ccccc3)ccc2O[C@H]1CN(C)S(=O)(=O)c1cn(C)cn1 | -3[16.7 µM] | -3 | 62* | / | 6
CO[C@H]1CN(C)C(=O)c2ccc(NC(C)=O)cc2OC[C@H](C)N(Cc2cccnc2)C[C@@H]1C | 17[16.7 µM] | 3 | / | / | 6
C[C@@H]1CN([C@@H](C)CO)C(=O)c2cc(C#Cc3cccc(F)c3)cnc2O[C@H]1CN(C)C(=O)C1CCCCC1 | -6 | -1 | 22*! | / | 5
CO[C@H]1CN(C)C(=O)c2ccc(NC(C)=O)cc2OC[C@H](C)N(C(=O)CC2CC2)C[C@@H]1C | / | / | -2 | / | /
Cc1cccc(C)c1C(O)c1ncc(-c2cccc3ccccc23)[nH]1 (stereo not given) | -3 | / | 17 | / | 1
C=CCN=C1NN=C(c2ccc3c(c2)OCCO3)CS1 | 154* | / | -2 | -4 | 1
O=S(=O)(CS(=O)(=O)Oc1ccccc1)Oc1ccccc1 | -4 | 4 | 23* | -2 | -5
CN(C)CC(=O)N1[C@H](CO)[C@@H](c2ccccc2)C12CN(CC1CCOCC1)C2 | / | -6 | 20* | / | /
C[C@@H]1CN([C@@H](C)CO)C(=O)c2cc(NC(=O)Cc3ccccc3)ccc2O[C@@H](C)CCCCO[C@@H]1CN(C)C(=O)CCCN(C)C | / | -2 | -15 | / | /

Source: PubChem BioAssay (Broad Institute)
